Results reported in PubChem BioAssay (EPA / NIEHS).
“And” between values parts separate entries of the source, which are not always exact repeats. Identical values can stand only once. The source made the active and inactive calls. Rule for the calls: active = hit-call score of the fitted dose curve at least 0.9, where 1 is the maximum; inactive = score below 0.9.

Experiment: BSK_hDFCGF_SRB: Viability Assessment in the BioMAP Diversity Plus: hDFCGF Assay (AID 2283061);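 note: cells exposed to compound for 24 h before the read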
Conditions: primary human foreskin fibroblasts
Method: BSK_hDFCGF is a cell-based, multiplexed-readout assay that uses foreskin fibroblast, a human skin primary cell, with measurements taken at 24 hours after chemical dosing in a 96-well plate.BSK_hDFCGF_SRB is an assay component measured in the BSK_hDFCGF assay. It measures 0.1% sulforhodamine related to cell death using Sulforhodamine staining technology.Data from the assay component BSK_hDFCGF_SRB was analyzed into 1 assay endpoint. This assay endpoint, BSK_hDFCGF_SRB, was analyzed with bidirectional fitting relative to DMSO as the negative control and baseline of activity. Using a type of viability reporter, gain or loss-of-signal activity can be used to understand changes in the signaling. Furthermore, this assay endpoint can be referred to as a primary readout, because this assay has produced multiple assay endpoints where this one serves a signaling function. To generalize the intended target to other relatable targets, this assay endpoint is annotated to the cell morphology intended target family, where the subfamily is cell conformation.
The levels of cell surface (or secreted, indicated by the prefix "s") biomarker endpoints were measured by ELISA. Overt cytotoxicity to cells in confluent adherent cultures (all systems other than the BT system) was assessed by measuring total protein levels using sulforhodamine B (SRB) staining in parallel cultures at the time of biomarker measurements, indicated as SRB endpoints. For proliferation assays for adherent cell types, individual cell types are cultured at sub-confluence and relative cell numbers quantified by SRB staining at time points optimized for each system (48 h: 3C and CASM3C systems; 72 h: BT and HDF3CGF systems; 96 h: SAg system). SRB was performed by staining cells with 0.1% SRB after fixation with 10% TCA and reading wells at 560 nm.Viability and proliferation of PBMC (T cells) was quantified by Alamar Blue reduction for the SAg and BT systems. For PBMC viability (referred to as PBMC Cytotoxicity within the assay endpoint names), cells were plated (75,000/well in a 96-well plate) and then chemical samples added for 1 h before addition of activators, SEB and TSST-1 (20 ng/mL final concentration each). Cells were incubated for 90 h. Then, Alamar Blue (20 uL/well) (Invitrogen, Cat DAL1100) was added for 6 h, and the plates were read with a fluorescence microplate reader at 546/580 nm (excitation/emission). For PBMC proliferation, cells were plated and activated as above but incubated for only 16 h prior to addition of Alamar Blue. Plates were read after 6 h.

| Structure (SMILES) | outcome | AC50 |
| --- | --- | --- |
| CN(CCOc1ccc(CC2SC(=O)NC2=O)cc1)c1ccccn1 (stereo not given) | inactive | – |
| CC(C)Oc1ccccc1O | inactive | – |
| CCC(=O)OCc1ccccc1 | inactive | – |
| CCCCC/C=C/C=C/C=O | – | 12.7 µM (active) |
| CCCCCCCCC=O | inactive | – |
| CC(C)(COC(=O)c1ccccc1)COC(=O)c1ccccc1 | – | 31.5 µM (active) |
| O=C1CCCCCCCCCCCCCCO1 | inactive | – |
| CC[Si](OC(C)=O)(OC(C)=O)OC(C)=O | inactive | – |
| CCCCCCCCCC=O | inactive | – |
| OC[C@H]1O[C@H](O[C@]2(CCl)O[C@H](CCl)[C@@H](O)[C@@H]2O)[C@H](O)[C@@H](O)[C@H]1Cl | inactive | – |
| NCCNCCN | inactive | – |
| OC1OC[C@@H](O)[C@H](O)[C@H]1O (stereo not given in full) | inactive | – |
| CC(=O)[C@H]1CC[C@H]2[C@@H]3CC=C4C[C@@H](O)CC[C@]4(C)[C@H]3CC[C@]12C | inactive | – |
| CC1COc2ccccc2N1C(=O)C(Cl)Cl (stereo not given) | – | 20 µM (active) |
| C=CCOC(=O)CCC1CCCCC1 | inactive | – |
| CCCCC(CC)COCCC#N (stereo not given) | inactive | – |
| Cc1ccc(Nc2ccc(O)c3c2C(=O)c2ccccc2C3=O)cc1 | inactive | – |
| CCCCCCCCCCCCCCCCCC(=O)OCC(CC)CCCC (stereo not given) | inactive | – |
| COc1cc(C=O)ccc1OC(=O)C(C)C | inactive | – |
| O=C(O)c1cn(-c2ccc(F)cc2)c2cc(N3CCNCC3)c(F)cc2c1=O | inactive | – |

| Structure (SMILES) | outcome | AC50 |
| --- | --- | --- |
| COC(=O)c1ccc(C)cc1 | inactive | – |
| C#C[C@]1(O)CC[C@H]2[C@@H]3CCC4=Cc5oncc5C[C@]4(C)[C@H]3CC[C@@]21C | inactive | – |
| CCc1c(C)cc(N)c(CC)c1N | inactive | – |
| C[C@H]1C[C@@H]2[C@H]([C@@H](O)C[C@@]3(C)[C@H]2CC[C@]3(O)C(=O)CO)[C@@]2(C)C=CC(=O)C=C12 | – | 394 nM (active) and 339 nM (active) |
| CC(=O)O[C@]1(C(C)=O)CC[C@H]2[C@@H]3C[C@H](C)C4=CC(=O)CC[C@]4(C)[C@H]3CC[C@@]21C | inactive | – |
| Nc1cc([N+](=O)[O-])ccc1Cl | inactive | – |
| O=C(O)c1ccc([N+](=O)[O-])cc1 | inactive | – |
| CC1CCC(C(C)CS)CC1S (stereo not given) | – | 7.28 µM (active) |
| O=C=NC1CCC(CC2CCC(N=C=O)CC2)CC1 (stereo not given) | inactive | – |
| Cc1ccc2n[nH]nc2c1 | inactive | – |
| Cc1cc(C2(c3cc(C)c(O)cc3C)OS(=O)(=O)c3ccccc32)c(C)cc1O | inactive | – |
| O=C1OC2(c3cc(Br)c(O)c(Br)c3Oc3c2cc(Br)c(O)c3Br)c2c(Cl)c(Cl)c(Cl)c(Cl)c21 | – | 6.54 µM (active) |
| CNC[C@H](O)c1cccc(O)c1 | inactive | – |
| O=[N+]([O-])c1cc(C(F)(F)F)ccc1Cl | inactive | – |
| CC(=O)OCCC(C)CC(C)(C)C (stereo not given) | inactive | – |
| O=C(O)c1cn(C2CC2)c2cc(N3CCNCC3)c(F)cc2c1=O | inactive | – |
| c1ccc2c(c1)c1cccc3ccc4cccc2c4c31 | inactive | – |
| Nc1cc([N+](=O)[O-])ccc1O | – | 1.16 µM (active) and 826 nM (active) |
| CC(=O)Nc1ccccc1O | inactive | – |
| CCCCC(CC)COC(=O)/C=C\C(=O)OCC(CC)CCCC (stereo not given) | inactive | – |
